What all share (experiment): DAPPL (digital affinity profiling via proximity ligation, sequencing); 10 mM Tris-HCl pH 7.5, 50 mM NaCl, 1 mM DTT, 4% glycerol, room temperature, 30 min; GST-TFs on glutathione beads, 16-mer random dsDNA library, 0.1% formaldehyde crosslink after washing; high values mean tight binding
Common to all, as to conditions: protein: recombinant; tags: N-terminal GST; dsDNA, one strand shown

One assay concerns the target T1, ELK1 (Homo sapiens, UniProt P19419 1-428).
T1 sequence: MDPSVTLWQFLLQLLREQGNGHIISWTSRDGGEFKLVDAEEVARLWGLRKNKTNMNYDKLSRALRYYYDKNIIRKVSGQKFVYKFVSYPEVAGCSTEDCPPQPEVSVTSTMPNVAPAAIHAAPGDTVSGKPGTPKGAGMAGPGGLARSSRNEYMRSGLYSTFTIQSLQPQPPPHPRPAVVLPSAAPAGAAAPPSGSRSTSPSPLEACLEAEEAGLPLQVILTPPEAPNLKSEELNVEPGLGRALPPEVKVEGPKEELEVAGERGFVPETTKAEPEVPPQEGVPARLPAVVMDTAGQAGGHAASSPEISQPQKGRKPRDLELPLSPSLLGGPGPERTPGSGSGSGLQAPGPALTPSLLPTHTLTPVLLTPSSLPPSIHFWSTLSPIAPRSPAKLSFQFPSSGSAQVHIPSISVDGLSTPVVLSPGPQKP
The essentials:
(§1)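 Pools were built from human transcription factors expressed in yeast as GST fusions, captured on glutathione beads and DNA-barcoded, along with a tag-only sample. Incubation with 200 nmole of a 16-mer random double-stranded DNA library lasted 30 min at room temperature in Tris/NaCl/DTT/glycerol buffer, and was followed by washing, 0.1% formaldehyde crosslinking, proximity ligation, PCR amplification and Illumina NextSeq500 sequencing. Binding signal is the quotient of each hexamer's read frequency for a factor and its frequency for the tag-only sample.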

The next assay concerns the target T2, GABPA (Homo sapiens, UniProt Q06546 1-454).
T2 sequence: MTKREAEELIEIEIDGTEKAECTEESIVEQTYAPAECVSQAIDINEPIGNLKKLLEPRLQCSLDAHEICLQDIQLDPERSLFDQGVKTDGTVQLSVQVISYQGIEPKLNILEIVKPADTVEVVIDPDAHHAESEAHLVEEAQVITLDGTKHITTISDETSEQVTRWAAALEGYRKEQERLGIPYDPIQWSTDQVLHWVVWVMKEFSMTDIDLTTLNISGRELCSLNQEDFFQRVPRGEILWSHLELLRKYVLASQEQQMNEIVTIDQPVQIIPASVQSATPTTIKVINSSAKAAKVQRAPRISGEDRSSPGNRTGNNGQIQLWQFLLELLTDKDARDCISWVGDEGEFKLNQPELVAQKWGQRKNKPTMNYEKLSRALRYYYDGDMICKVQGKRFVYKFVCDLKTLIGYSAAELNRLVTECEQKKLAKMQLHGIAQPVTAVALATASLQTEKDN
The essentials:
as §1

A further assay has as its target T3, ERG (Homo sapiens, UniProt P11308 1-479).
T3 sequence: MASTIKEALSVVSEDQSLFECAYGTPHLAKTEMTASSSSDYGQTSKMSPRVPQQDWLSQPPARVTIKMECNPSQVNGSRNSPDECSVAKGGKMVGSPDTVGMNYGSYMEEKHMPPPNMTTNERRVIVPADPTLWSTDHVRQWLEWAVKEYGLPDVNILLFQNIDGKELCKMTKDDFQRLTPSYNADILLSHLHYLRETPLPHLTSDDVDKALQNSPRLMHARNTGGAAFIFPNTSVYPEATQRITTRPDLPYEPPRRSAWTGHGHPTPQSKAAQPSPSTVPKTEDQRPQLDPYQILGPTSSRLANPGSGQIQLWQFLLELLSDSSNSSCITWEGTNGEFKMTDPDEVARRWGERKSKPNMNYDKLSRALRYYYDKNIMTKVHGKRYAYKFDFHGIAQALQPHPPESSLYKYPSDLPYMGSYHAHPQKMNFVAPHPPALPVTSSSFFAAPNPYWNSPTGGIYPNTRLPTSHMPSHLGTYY
The essentials: as §1

For a further assay, the target named is ELF1 (Homo sapiens, UniProt P32519 1-619). In a few lines: as §1
Sequence of ELF1 (P32519 whole entry): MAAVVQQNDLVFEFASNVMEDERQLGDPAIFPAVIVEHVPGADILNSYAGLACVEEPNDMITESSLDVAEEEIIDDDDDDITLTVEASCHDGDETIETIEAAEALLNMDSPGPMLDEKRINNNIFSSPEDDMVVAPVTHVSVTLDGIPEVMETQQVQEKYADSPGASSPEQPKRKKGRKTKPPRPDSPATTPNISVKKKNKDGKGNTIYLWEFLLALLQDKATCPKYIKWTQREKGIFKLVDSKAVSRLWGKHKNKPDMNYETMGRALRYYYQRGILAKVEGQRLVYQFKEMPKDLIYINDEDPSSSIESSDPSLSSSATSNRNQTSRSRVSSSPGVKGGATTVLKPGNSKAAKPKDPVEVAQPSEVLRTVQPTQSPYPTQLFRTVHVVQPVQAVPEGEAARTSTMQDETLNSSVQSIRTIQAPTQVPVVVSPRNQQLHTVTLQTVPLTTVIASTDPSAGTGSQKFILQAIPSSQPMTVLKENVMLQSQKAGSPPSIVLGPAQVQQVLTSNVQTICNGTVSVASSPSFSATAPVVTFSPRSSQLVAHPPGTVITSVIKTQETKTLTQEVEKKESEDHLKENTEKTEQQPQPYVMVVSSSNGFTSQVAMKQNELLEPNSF
A further assay addresses T4, EHF (Homo sapiens, UniProt Q9NZC4 1-300).
T4 sequence: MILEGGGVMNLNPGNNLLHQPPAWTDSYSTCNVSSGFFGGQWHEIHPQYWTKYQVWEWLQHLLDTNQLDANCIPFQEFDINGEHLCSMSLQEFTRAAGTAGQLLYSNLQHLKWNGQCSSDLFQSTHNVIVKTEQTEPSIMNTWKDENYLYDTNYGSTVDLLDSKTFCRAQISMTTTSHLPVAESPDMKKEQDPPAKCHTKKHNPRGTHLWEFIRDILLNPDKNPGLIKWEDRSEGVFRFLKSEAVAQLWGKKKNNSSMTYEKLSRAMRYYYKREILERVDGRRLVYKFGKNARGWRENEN
In a few lines: as §1

The next assay addresses SPI1 (Homo sapiens, UniProt P17947 1-270). The essentials: as §1
For another assay, the target named is SPIB (Homo sapiens, UniProt Q01892 1-262). The essentials:
as §1

In the next assay the target is T5, FEV (Homo sapiens, UniProt Q99581 1-238).
T5 sequence: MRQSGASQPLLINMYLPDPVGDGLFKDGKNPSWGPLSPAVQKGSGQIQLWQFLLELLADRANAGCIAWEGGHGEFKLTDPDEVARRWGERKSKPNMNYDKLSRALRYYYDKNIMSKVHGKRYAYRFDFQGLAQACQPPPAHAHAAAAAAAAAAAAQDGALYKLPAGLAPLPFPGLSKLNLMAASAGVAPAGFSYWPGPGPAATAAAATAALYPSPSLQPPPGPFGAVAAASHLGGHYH
In a few lines:
as §1

The next assay has as its target ETV5 (Homo sapiens, UniProt P41161 1-510). In a few lines: as §1
The target in another assay is ELF4 (Homo sapiens, UniProt Q99607 1-663). The essentials:
as §1

A further assay deals with T6, ELK4 (Homo sapiens, UniProt P28324-2 1-405).
T6 sequence: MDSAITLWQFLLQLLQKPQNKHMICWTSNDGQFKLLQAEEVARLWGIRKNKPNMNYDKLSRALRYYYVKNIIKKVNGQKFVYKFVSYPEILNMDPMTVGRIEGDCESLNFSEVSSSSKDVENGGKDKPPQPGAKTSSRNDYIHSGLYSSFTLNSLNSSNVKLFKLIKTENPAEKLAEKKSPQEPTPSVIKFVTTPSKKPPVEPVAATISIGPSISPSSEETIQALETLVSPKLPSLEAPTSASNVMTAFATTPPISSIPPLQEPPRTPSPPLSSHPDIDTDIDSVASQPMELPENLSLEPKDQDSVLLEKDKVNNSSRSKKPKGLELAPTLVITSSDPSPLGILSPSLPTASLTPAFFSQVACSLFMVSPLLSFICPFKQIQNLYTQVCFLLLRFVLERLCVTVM
The essentials: as §1

Another assay deals with T7, ETV2 (Homo sapiens, UniProt O00321 1-342).
T7 sequence: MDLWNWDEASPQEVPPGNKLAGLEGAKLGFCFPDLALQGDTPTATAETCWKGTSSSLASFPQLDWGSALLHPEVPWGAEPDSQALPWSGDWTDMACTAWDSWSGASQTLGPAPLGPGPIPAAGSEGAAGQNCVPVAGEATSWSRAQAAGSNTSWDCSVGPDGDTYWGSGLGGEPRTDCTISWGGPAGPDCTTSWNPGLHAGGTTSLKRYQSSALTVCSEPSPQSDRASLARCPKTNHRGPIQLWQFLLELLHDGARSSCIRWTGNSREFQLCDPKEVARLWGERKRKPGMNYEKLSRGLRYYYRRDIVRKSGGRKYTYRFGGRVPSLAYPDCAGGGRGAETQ
In a few lines:
as §1

A further assay deals with ETV1 (Homo sapiens, UniProt P50549 1-477). In a few lines: as §1
Sequence of ETV1 (P50549 whole entry): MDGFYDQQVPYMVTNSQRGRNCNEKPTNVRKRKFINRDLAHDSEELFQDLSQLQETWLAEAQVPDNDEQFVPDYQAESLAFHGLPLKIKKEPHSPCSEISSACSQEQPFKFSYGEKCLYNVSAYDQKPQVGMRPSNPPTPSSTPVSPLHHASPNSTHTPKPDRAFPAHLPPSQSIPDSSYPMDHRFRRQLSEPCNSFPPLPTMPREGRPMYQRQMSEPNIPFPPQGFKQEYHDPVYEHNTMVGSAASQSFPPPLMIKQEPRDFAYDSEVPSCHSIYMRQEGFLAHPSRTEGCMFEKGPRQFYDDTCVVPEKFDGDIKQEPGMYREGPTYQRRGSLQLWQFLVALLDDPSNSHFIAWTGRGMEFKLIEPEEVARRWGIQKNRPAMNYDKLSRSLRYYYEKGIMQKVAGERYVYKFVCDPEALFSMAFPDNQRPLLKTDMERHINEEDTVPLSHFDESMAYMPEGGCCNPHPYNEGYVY
A further assay has as its target T8, ERF (Homo sapiens, UniProt P50548 1-548).
T8 sequence: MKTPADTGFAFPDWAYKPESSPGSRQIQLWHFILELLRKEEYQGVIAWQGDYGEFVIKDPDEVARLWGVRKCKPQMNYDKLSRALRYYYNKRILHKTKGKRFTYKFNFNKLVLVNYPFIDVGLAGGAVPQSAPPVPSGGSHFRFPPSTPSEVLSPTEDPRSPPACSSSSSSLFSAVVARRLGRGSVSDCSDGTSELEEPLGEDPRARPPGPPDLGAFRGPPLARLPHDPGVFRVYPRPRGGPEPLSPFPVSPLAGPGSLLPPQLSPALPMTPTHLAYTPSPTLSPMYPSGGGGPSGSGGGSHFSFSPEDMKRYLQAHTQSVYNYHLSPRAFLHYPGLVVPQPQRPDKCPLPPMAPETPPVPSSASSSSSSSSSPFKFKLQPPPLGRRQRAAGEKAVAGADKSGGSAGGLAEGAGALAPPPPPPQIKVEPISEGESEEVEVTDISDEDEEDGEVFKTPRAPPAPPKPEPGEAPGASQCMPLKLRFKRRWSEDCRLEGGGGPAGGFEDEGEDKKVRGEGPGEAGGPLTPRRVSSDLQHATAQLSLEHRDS
In a few lines:
as §1

The target of another assay is T9, ETV3L (Homo sapiens, UniProt Q6ZN32 1-361).
T9 sequence: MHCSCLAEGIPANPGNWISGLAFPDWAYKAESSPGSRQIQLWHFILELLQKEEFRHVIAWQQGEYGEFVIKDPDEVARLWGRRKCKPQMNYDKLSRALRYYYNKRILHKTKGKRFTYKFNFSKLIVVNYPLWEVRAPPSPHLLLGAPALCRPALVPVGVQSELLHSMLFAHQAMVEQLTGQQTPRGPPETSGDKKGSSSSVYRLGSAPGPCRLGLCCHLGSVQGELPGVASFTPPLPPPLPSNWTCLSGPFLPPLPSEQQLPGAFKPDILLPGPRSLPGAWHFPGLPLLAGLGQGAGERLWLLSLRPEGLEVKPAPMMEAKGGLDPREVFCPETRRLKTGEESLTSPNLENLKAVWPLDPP
The essentials: as §1

Another assay addresses T10, ETS2 (Homo sapiens, UniProt P15036 1-469).
T10 sequence: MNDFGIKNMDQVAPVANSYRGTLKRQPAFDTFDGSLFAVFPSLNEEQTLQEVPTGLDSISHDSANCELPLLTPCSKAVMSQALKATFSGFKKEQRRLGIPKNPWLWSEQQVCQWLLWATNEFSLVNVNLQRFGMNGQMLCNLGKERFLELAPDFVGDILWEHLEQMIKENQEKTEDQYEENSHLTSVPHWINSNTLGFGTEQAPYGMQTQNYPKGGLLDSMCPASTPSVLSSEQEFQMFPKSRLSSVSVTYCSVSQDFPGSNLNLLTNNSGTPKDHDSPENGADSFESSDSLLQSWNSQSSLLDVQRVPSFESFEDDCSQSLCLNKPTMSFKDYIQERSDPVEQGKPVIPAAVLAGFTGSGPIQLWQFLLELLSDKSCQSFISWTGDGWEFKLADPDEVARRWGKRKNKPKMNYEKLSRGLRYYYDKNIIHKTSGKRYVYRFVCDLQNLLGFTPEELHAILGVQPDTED
In a few lines: as §1

The next assay deals with T11, SPDEF (Homo sapiens, UniProt O95238 1-335).
T11 sequence: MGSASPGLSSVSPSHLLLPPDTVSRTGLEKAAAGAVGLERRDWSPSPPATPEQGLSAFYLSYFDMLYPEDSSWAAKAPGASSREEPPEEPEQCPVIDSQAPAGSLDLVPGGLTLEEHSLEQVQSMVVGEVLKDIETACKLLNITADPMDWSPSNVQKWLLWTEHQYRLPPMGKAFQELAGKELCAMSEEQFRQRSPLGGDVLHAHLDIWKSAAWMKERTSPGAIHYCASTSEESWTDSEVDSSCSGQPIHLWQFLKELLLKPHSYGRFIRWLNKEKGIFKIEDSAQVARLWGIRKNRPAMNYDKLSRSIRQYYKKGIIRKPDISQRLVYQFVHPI
In a few lines:
as §1

A further assay addresses T12, ETV7 (Homo sapiens, UniProt Q9Y603 1-341).
T12 sequence: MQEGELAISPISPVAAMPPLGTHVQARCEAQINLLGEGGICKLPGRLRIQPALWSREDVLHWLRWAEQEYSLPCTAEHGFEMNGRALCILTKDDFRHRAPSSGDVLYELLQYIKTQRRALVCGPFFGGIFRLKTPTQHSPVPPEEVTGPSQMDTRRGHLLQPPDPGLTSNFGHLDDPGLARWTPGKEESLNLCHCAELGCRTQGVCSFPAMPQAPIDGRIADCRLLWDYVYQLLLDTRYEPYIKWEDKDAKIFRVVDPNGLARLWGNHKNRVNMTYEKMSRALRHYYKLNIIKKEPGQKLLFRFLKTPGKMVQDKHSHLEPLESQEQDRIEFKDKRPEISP
The essentials:
as §1

The target of a further assay is T13, ETV3 (Homo sapiens, UniProt P41162-2 1-143).
T13 sequence: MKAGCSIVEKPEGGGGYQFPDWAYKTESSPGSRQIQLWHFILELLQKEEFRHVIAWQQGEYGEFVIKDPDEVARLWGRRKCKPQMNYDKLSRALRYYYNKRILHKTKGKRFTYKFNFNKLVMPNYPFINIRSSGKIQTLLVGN
In a few lines: as §1

We go through one sequence from PMC7862700, “An all-to-all approach to the identification of sequence-specific readers for epigenetic DNA modifications on cytosine”.

Sequence of ETV5 (P41161 whole entry): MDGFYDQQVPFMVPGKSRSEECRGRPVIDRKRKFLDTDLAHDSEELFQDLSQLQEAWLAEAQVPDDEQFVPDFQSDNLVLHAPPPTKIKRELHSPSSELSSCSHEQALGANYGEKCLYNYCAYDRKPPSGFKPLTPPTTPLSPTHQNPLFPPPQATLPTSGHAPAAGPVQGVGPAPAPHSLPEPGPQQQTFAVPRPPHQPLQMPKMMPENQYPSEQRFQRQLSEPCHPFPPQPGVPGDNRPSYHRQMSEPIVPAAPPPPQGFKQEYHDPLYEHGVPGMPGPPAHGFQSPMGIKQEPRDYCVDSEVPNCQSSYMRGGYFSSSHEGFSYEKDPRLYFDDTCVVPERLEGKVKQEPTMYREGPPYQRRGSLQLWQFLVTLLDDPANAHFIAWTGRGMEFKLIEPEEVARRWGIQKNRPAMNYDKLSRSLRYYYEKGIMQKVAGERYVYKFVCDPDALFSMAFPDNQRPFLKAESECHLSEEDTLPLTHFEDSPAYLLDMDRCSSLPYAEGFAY
Sequence of ELF4 (Q99607 whole entry): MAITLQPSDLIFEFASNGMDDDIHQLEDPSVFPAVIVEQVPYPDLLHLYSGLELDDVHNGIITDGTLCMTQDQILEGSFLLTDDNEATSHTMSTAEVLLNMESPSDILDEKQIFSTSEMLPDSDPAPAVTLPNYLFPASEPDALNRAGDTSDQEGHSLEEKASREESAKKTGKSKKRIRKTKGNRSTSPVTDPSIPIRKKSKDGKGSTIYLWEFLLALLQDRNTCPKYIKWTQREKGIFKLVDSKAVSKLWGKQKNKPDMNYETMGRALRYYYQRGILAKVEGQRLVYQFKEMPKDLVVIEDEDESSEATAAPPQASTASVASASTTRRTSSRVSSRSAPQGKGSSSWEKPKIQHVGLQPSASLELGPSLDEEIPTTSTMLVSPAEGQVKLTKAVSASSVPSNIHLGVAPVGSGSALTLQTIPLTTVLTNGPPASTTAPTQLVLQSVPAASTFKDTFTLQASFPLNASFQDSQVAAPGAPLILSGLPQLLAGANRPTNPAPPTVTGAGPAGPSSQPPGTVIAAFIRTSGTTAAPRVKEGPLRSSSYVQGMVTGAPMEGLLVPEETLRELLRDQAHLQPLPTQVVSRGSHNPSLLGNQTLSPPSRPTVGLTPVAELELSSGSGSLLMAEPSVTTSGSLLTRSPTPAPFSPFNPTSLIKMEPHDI
Sequence of SPIB (Q01892 whole entry): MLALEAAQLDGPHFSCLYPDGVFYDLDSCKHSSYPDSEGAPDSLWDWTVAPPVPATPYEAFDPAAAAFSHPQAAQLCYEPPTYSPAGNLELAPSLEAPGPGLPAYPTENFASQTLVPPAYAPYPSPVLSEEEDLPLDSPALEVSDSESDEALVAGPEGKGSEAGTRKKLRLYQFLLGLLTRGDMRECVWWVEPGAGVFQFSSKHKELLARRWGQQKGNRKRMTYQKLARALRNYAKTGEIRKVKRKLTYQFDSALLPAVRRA

For the sequence TGCAGC, the binding signal in the assay with ELK1 was 1.07 fold enrichment (6-mer frequency, TF over GST control); in the assay with GABPA, 1.16 fold enrichment (6-mer frequency, TF over GST control); with ERG, 1.06 fold enrichment (6-mer frequency, TF over GST control); in the assay with ELF1, 1.09 fold enrichment (6-mer frequency, TF over GST control); with EHF, 1.09 fold enrichment (6-mer frequency, TF over GST control); in the assay with SPI1, 1.02 fold enrichment (6-mer frequency, TF over GST control). For the same sequence, the binding signal is 1.17 fold enrichment (6-mer frequency, TF over GST control) in the assay with SPIB; 1.08 fold enrichment (6-mer frequency, TF over GST control) in the assay with FEV; 1.03 fold enrichment (6-mer frequency, TF over GST control) with ETV5; 1.1 fold enrichment (6-mer frequency, TF over GST control) with ELF4; 1.15 fold enrichment (6-mer frequency, TF over GST control) with ELK4; 1.12 fold enrichment (6-mer frequency, TF over GST control) with ETV2. For the same sequence, the binding signal was 1.02 fold enrichment (6-mer frequency, TF over GST control) with ETV1; 1.13 fold enrichment (6-mer frequency, TF over GST control) in the assay with ERF; 1.07 fold enrichment (6-mer frequency, TF over GST control) in the assay with ETV3L; 1.1 fold enrichment (6-mer frequency, TF over GST control) with ETS2; 1.15 fold enrichment (6-mer frequency, TF over GST control) with SPDEF; 1.04 fold enrichment (6-mer frequency, TF over GST control) in the assay with ETV7. In addition, the binding signal with ETV3 was 1.05 fold enrichment (6-mer frequency, TF over GST control).
